Experimental data: the supplement of paper PMC10849652
About 8,800 targets were measured; listed, in parts, are those with a hit and a random draw of the rest. About 0.5% of all pairs of compound and target were hits.

What was measured:
Experiment in all cases: log2 fold change, soluble protein after heating vs DMSO (PISA); higher = thermal stabilisation; K562 lysate, 10 uM; active = over 0.2 and 3.5 SD of the protein, either way, in both replicates (recomputed)
alvocidib = compound: CN1CC[C@H](c2c(O)cc(O)c3c(=O)cc(-c4ccccc4Cl)oc23)[C@H](O)C1 [alvocidib]
Summary of the method: (§1)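 To prepare the extract, K562 pellets were dounce-homogenised in PBS pH 7.4 with 1 mM MgCl2, giving crude material at 1 mg/mL protein. This was treated with 10 μM compound for 30 min, then heated in aliquots for 3 min over 48°C-58°C before pooling and addition of NP-40 to 0.5% at 4°C. Centrifugation at 21,000xg for 90 min left soluble protein in the supernatant, which TMTpro 16plex LC-MS/MS quantified with equalised channel sums. Results are log-two fold changes in thermal stability compared with solvent controls, from duplicates.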

Tubastatin A = compound: CN1CCc2c(c3ccccc3n2Cc2ccc(C(=O)NO)cc2)C1 [Tubastatin A]
Summary of the method: as §1

[1] = compound: CNC(=O)C1=CC=CC=C1NC2=NC(=NC=C2Cl)NC3=C(C=C(C=C3)N4CCOCC4)OC
Summary of the method: as §1

defactinib = compound: CNC(=O)c1ccc(Nc2ncc(C(F)(F)F)c(NCc3nccnc3N(C)S(C)(=O)=O)n2)cc1 [defactinib]
Summary of the method: as §1

[2] = compound: CNc1nc(-c2ccc3c(N)n[nH]c3c2)cc(N2C[C@@H](C(=O)NC3CCCCC3)CC[C@H]2C)n1
Summary of the method: as §1

encorafenib = compound: COC(=O)N[C@@H](C)CNc1nccc(-c2cn(C(C)C)nc2-c2cc(Cl)cc(NS(C)(=O)=O)c2F)n1 [encorafenib]
Summary of the method: as §1

[3] = compound: COC(=O)[C@H](CCSC)NC(=O)C1=C(C=C(C=C1)NC[C@H](CS)N)C2=CC=CC=C2
Summary of the method: as §1

alisertib = compound: COc1cc(Nc2ncc3c(n2)-c2ccc(Cl)cc2C(c2c(F)cccc2OC)=NC3)ccc1C(=O)O [alisertib]
Summary of the method: as §1

[4] = compound: COc1cc2nc(-c3cc(F)ccc3O)nc(N[C@@H]3CNC[C@H]3C(C)(C)O)c2cc1OC
Summary of the method: as §1

gefitinib = compound: COc1cc2ncnc(Nc3ccc(F)c(Cl)c3)c2cc1OCCCN1CCOCC1 [gefitinib]
Summary of the method: as §1

Measured: log2 fold change

WIPI2 (UniProt Q9Y4P8)
Chain of UniProt Q9Y4P8 (Q9Y4P8 whole entry, looked up): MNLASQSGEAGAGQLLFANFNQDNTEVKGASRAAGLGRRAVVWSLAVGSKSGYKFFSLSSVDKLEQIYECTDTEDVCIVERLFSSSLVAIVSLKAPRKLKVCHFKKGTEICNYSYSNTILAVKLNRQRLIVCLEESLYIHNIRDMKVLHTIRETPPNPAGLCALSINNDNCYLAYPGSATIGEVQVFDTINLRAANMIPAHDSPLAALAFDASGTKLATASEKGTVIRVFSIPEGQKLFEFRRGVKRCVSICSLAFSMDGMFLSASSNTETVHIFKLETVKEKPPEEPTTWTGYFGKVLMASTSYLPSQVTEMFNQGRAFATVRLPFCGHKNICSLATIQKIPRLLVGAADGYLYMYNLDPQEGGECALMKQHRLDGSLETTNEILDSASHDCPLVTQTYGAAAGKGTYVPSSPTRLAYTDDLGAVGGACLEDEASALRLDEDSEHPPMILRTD
inactive: alvocidib -0.036 | Tubastatin A 0.005 | [1] -0.007 | defactinib 0.036 | [2] -0.051 | encorafenib 0.029 | [3] 0.049 | alisertib -0.033 | [4] -0.012 | gefitinib -0.027

WDR45 isoform 2 (UniProt Q9Y484)
Chain of UniProt Q9Y484 (Q9Y484 whole entry, looked up): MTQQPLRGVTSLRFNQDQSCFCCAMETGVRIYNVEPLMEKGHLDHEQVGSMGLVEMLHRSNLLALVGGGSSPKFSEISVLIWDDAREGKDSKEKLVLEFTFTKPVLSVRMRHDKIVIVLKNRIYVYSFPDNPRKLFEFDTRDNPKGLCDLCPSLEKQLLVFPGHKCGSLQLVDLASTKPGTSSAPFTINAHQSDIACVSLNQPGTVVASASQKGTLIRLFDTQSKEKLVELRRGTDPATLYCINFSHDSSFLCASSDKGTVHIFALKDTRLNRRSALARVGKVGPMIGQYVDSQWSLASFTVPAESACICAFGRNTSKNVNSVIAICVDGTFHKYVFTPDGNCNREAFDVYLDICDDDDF
inactive: alvocidib -0.065 | Tubastatin A -0.067 | [1] -0.001 | defactinib 0.013 | [2] -0.059 | encorafenib -0.042 | [3] -0.051 | alisertib 0.021 | [4] -0.008 | gefitinib 0.037

WRB (UniProt O00258)
Chain of UniProt O00258 (O00258 whole entry, looked up): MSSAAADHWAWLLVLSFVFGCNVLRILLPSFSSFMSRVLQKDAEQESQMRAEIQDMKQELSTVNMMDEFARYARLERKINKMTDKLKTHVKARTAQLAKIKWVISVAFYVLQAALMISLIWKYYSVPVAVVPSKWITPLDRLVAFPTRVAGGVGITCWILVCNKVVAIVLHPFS
inactive: alvocidib -0.022 | Tubastatin A 0.114 | [1] 0.029 | defactinib -0.003 | [2] 0.044 | encorafenib -0.067 | [3] 0.027 | alisertib -0.028 | [4] 0.022 | gefitinib 0.061

ZC3H11A (UniProt O75152)
inactive: alvocidib 0.098 | Tubastatin A -0.077 | [1] 0.076 | defactinib -0.066 | [2] -0.023 | encorafenib 0.045 | [3] 0.078 | alisertib 0.019 | [4] 0.09 | gefitinib 0.034

ZMYM1 (UniProt Q5SVZ6)
inactive: alvocidib -0.162 | Tubastatin A -0.098 | [1] 0.071 | defactinib -0.035 | [2] 0.067 | encorafenib 0.063 | [3] -0.038 | alisertib -0.008 | [4] 0.03 | gefitinib 0.009

XPO1 (UniProt O14980)
inactive: alvocidib 0.005 | Tubastatin A -0.096 | [1] -0.011 | defactinib 0.016 | [2] -0.013 | encorafenib 0.034 | [3] -0.101 | alisertib 0.013 | [4] 0.023 | gefitinib -0.007

VPS18 (UniProt Q9P253)
inactive: alvocidib -0.016 | Tubastatin A -0.106 | [1] 0.011 | defactinib -0.057 | [2] -0.008 | encorafenib 0.019 | [3] -0.125 | alisertib 0.005 | [4] -0.006 | gefitinib 0.006

WDCP (UniProt Q9H6R7)
inactive: alvocidib 0.019 | Tubastatin A -0.138 | [1] 0.025 | defactinib 0.005 | [2] 0.032 | encorafenib 0.024 | [3] -0.019 | alisertib 0.01 | [4] 0.062 | gefitinib -0.017

ZC2HC1A (UniProt Q96GY0)
Chain of UniProt Q96GY0 (Q96GY0 whole entry, looked up): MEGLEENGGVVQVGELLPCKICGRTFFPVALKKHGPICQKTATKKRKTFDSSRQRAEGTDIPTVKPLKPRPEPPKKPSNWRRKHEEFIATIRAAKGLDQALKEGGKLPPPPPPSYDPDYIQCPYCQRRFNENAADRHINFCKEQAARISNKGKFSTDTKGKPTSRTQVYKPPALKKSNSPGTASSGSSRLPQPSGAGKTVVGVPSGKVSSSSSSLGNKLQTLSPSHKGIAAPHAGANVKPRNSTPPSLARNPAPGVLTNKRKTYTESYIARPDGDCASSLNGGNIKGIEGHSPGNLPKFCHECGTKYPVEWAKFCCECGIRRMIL
inactive: alvocidib -0.034 | Tubastatin A -0.044 | [1] -0.021 | defactinib -0.155 | [2] -0.04 | encorafenib 0.03 | alisertib -0.073 | [4] -0.021 | gefitinib 0.019
active: [3] -0.235

VPS35L (UniProt Q7Z3J2)
Chain of UniProt Q7Z3J2 (Q7Z3J2 whole entry, looked up): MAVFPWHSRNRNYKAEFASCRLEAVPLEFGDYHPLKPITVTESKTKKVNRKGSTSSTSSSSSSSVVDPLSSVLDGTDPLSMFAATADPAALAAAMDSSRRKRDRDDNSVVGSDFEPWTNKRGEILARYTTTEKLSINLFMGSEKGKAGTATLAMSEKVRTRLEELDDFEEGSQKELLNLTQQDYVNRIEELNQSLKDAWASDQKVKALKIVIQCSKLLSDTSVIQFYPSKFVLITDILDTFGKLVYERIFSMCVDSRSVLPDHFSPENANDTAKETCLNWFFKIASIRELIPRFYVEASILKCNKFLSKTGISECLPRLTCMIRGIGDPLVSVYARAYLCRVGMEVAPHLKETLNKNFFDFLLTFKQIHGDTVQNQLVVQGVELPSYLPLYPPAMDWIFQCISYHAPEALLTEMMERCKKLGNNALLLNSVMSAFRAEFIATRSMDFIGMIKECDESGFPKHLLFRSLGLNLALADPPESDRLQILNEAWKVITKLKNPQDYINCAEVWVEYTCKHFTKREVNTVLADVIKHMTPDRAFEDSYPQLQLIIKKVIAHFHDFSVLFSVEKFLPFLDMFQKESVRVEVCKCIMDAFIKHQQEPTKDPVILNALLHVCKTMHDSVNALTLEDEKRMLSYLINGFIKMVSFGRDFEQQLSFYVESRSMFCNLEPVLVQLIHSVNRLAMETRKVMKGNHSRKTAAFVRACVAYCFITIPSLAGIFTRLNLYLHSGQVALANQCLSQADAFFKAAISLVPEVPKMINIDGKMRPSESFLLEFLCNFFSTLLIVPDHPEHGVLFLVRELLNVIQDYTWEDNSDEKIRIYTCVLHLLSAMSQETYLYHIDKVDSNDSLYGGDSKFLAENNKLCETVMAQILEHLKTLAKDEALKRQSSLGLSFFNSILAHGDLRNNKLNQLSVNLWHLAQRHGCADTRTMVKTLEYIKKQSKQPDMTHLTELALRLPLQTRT
inactive: alvocidib 0 | Tubastatin A -0.083 | [1] 0.015 | defactinib 0.036 | [2] -0.013 | encorafenib 0.014 | [3] 0.006 | alisertib -0.034 | [4] -0.023 | gefitinib -0.076

VPS72 (UniProt Q15906)
Chain of UniProt Q15906 (Q15906 whole entry, looked up): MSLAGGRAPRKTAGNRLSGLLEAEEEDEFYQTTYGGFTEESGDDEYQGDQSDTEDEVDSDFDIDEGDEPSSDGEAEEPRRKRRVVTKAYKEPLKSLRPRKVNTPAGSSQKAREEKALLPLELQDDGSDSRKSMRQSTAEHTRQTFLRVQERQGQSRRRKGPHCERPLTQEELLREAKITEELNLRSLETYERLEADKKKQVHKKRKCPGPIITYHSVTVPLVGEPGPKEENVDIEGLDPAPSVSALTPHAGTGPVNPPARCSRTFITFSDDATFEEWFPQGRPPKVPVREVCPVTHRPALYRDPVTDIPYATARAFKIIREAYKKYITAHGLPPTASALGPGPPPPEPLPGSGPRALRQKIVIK
inactive: alvocidib 0 | Tubastatin A 0.028 | [1] 0.041 | defactinib -0.078 | [2] -0.02 | encorafenib -0.016 | [3] -0.134 | alisertib -0.058 | [4] -0.017 | gefitinib -0.108

ZC3HC1 (UniProt Q86WB0)
Chain of UniProt Q86WB0 (Q86WB0 whole entry, looked up): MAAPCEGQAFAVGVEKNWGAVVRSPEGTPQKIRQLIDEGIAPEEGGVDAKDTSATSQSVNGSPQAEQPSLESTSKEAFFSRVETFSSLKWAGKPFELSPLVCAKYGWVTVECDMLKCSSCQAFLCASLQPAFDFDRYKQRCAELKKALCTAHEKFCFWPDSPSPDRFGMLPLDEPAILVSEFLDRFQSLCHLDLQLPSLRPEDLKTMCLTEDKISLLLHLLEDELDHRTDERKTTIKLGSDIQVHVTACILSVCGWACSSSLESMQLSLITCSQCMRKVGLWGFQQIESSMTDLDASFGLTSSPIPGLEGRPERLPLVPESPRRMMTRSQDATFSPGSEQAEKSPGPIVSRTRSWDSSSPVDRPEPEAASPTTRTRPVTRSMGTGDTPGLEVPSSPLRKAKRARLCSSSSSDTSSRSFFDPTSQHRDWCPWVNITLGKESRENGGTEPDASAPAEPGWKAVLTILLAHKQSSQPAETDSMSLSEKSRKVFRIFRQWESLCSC
inactive: alvocidib 0.049 | Tubastatin A -0.101 | [1] 0.018 | defactinib -0.015 | [2] 0.034 | encorafenib -0.001 | [3] 0.078 | alisertib 0.022 | [4] -0.013 | gefitinib 0.024

UXT isoform 2 (UniProt Q9UBK9)
Chain of UniProt Q9UBK9 (Q9UBK9 whole entry, looked up): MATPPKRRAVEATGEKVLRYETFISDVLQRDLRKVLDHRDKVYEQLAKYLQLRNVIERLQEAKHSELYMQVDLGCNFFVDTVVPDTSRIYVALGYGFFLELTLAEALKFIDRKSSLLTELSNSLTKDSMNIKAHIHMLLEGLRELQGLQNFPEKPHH
active: [2] 0.574
inactive: alvocidib -0.038 | Tubastatin A 0.081 | [1] 0.015 | defactinib 0.069 | encorafenib -0.081 | [3] 0.025 | alisertib -0.041 | [4] 0.038 | gefitinib 0.04

VPS41 (UniProt P49754)
Chain of UniProt P49754 (P49754 whole entry, looked up): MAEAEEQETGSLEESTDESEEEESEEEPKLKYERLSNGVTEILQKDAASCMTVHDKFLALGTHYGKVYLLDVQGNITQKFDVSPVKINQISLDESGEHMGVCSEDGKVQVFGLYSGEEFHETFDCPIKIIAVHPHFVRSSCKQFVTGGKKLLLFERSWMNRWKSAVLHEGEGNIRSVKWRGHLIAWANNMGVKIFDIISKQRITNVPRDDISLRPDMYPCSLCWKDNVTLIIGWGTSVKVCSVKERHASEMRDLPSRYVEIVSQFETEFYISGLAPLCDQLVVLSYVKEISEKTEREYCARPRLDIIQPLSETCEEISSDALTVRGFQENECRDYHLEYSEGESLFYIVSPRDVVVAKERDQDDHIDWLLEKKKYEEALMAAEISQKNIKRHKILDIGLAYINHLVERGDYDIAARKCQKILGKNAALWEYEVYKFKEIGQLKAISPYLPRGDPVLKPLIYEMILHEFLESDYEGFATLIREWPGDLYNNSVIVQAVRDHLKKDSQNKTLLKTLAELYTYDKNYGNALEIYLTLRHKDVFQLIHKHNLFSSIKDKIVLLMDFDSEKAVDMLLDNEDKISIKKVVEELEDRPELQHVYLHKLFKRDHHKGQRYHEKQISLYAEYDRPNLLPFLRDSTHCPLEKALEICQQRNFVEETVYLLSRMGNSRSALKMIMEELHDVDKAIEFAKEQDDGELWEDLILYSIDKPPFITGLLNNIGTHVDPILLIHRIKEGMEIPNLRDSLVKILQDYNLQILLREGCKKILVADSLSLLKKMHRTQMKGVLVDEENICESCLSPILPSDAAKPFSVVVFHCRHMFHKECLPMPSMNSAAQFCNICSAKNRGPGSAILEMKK
inactive: alvocidib 0.068 | Tubastatin A -0.128 | [1] 0.03 | defactinib 0.006 | [2] -0.055 | encorafenib 0.019 | [3] -0.072 | alisertib -0.043 | [4] 0.006 | gefitinib -0.004

VPS33A (UniProt Q96AX1)
Chain of UniProt Q96AX1 (Q96AX1 whole entry, looked up): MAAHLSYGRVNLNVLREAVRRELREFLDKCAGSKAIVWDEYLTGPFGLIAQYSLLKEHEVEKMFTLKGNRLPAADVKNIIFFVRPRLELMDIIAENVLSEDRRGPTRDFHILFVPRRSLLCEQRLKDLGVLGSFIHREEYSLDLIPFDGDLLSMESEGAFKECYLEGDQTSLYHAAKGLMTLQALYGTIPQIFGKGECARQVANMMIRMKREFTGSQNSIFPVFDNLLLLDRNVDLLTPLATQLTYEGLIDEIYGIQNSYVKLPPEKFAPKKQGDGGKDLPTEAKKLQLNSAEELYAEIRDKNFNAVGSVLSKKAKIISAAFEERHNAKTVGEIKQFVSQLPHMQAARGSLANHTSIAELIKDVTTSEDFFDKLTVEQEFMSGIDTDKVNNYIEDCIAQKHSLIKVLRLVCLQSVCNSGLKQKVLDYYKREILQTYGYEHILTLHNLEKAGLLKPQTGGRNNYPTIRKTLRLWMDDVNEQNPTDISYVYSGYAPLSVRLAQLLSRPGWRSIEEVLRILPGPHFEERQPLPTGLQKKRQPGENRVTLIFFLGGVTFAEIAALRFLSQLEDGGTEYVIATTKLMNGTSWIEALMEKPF
inactive: alvocidib -0.01 | Tubastatin A -0.077 | [1] 0.033 | defactinib 0.012 | [2] -0.011 | encorafenib 0.028 | [3] -0.044 | alisertib 0.021 | [4] -0.022 | gefitinib 0.027
